Assay outcomes deposited in PubChem BioAssay by The Scripps Research Institute Molecular Screening Center.
Rows were chosen to be rich in hits. Some 3.4% of all compounds tested hit in one or more screens of this group.
TEAD-YAP block: TEAD-YAP interaction inhibition. inhibition, % at 9.12 µM. HEK-TIYL cells, TEAD-Gal4/YAP UAS-luciferase luminescence. AID 1259422. hit rate 1.4% among 640,000; in the data active = inhibition above about 32%
MITF primary: human MITF inhibition, primary screen; O75030; AlphaScreen MITF homodimerization, bead proximity signal; inhibition, % at 2.6 µM; hit rate 0.91% among 650,000; AID 1259374; in the data active = inhibition above about 50%
FBW7 act: human FBW7 E3 ligase activation, primary screen. Q969H0. AlphaScreen FBW7–phospho-cyclin E peptide binding, activator screen. normalized activity (activation), % at 26.1 µM. hit rate 0.13% among 650,000; in the data active = normalized activity above about 1.9%;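 also: purified mutant Fbw7 with reduced substrate affinity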
GPR151 activ: human GPR151 activation | Q8TDV0 | PathHunter beta-arrestin GPR151 cells, luminescence | activation, % at 11.2 µM | hit rate 1% among 650,000; in the data active = activation above about 4.9%
Target sequence (Q8TDV0 whole entry, looked up): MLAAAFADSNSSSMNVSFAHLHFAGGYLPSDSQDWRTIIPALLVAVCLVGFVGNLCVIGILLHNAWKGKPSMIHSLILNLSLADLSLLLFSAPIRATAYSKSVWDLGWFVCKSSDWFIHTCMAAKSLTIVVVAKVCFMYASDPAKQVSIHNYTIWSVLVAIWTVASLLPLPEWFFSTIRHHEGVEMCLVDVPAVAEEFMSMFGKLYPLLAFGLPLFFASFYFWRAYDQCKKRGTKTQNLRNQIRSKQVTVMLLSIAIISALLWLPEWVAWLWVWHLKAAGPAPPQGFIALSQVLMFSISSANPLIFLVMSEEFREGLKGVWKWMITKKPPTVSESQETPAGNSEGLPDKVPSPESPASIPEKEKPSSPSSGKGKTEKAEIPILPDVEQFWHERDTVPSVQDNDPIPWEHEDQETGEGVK
GPR151 confirm: confirmation of human GPR151 activators; shares compounds with GPR151 activ; GPR151 PathHunter beta-arrestin cells, luminescence, 90 min; % of EA-reagent control over plate median; 6,700 tested, under 10 active; activation, % at 11.2 µM;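 active = mean percent activation across replicates above the confirmation screen cutoff of 4.91%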
GPR119 counter: counter-screen for GPR151 activators: effect on human GPR119. GPR119 PathHunter beta-arrestin cells, luminescence, 90 min; 0 = compound-well median, 100 = enzyme-acceptor control. hit rate 0.3% among 6,700. shares compounds with GPR151 activ. activation, % at 11.2 µM;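 active = mean percent activation in the counterscreen above 29.09%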;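 also: counterscreen on off-target GPR119 to flag nonselective hits from the GPR151 activator screen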
Numbers stand for hits; ! = a repeat was not active.

Screening COc1ccc(C2CC(=O)C=C(Nc3cc(C)ccc3O)C2)cc1 (stereo unspecified) returned TEAD-YAP block inactive, MITF primary inactive, FBW7 act inactive and GPR151 activ inactive.
`CCOC(=O)N1CCN(C(=S)Nc2ccc(C)cc2)CC1` gave TEAD-YAP block inactive, MITF primary inactive, FBW7 act inactive, GPR151 activ 6.0!, GPR151 confirm inactive and GPR119 counter inactive.
For O=C(NCCN1CCOCC1)c1ccc(NC2=NC3CS(=O)(=O)CC3S2)cc1 (stereo unspecified) the results were TEAD-YAP block inactive, MITF primary inactive, FBW7 act inactive and GPR151 activ inactive.
`CC(C)(C)c1ccc(S(=O)(=O)N/N=C/c2ccccc2[N+](=O)[O-])cc1` gave TEAD-YAP block inactive, MITF primary inactive, FBW7 act inactive and GPR151 activ inactive.
Screening C=CCN1C(=O)c2oc3ccccc3c(=O)c2C1c1ccccc1 (stereo unspecified) returned TEAD-YAP block inactive, MITF primary inactive, FBW7 act inactive, GPR151 activ 6.4, GPR151 confirm inactive and GPR119 counter inactive.
`c1ccc(-c2nc(NC3CC3)cc(-c3cccnc3)n2)cc1` gave TEAD-YAP block inactive, MITF primary inactive, FBW7 act inactive and GPR151 activ inactive.
CCCN(CCC)C(=O)CSc1nc2nc(C)c(Cc3ccccc3C)c(C)n2n1 was read as TEAD-YAP block inactive, MITF primary inactive, FBW7 act inactive, GPR151 activ 5.0, GPR151 confirm inactive and GPR119 counter inactive.
For O=C1CCCN1CCCNc1cc(N2CCC(N3CCOCC3)CC2)ncn1 the results were TEAD-YAP block inactive, MITF primary inactive, FBW7 act inactive, GPR151 activ 8.5, GPR151 confirm inactive and GPR119 counter inactive.
Screening COc1ccc(C(=O)Nc2cccc(-c3nc4ncccc4o3)c2C)cc1OC returned TEAD-YAP block inactive, MITF primary inactive, FBW7 act inactive, GPR151 activ 5.5, GPR151 confirm inactive and GPR119 counter inactive.
For Cc1cc(C)nc(NNS(=O)(=O)c2ccc(Cl)cc2)n1 the results were TEAD-YAP block inactive, MITF primary inactive, FBW7 act inactive, GPR151 activ 5.9, GPR151 confirm inactive and GPR119 counter inactive.
For CN(C)c1ccc(NC2CC(=O)N(c3cccc4ccccc34)C2=O)cc1 (stereo unspecified) the results were TEAD-YAP block inactive, MITF primary inactive, FBW7 act inactive, GPR151 activ 5.6, GPR151 confirm inactive and GPR119 counter inactive.
CC1(C)NC(=O)N(CCOc2ccc(OCc3ccccc3)cc2)C1=O was read as TEAD-YAP block inactive, MITF primary inactive, FBW7 act inactive, GPR151 activ 7.2, GPR151 confirm inactive and GPR119 counter inactive.
COc1cc(/C=c2\sc3nc(=O)c(C)nn3c2=O)ccc1OC(C)=O was read as TEAD-YAP block inactive, MITF primary inactive, FBW7 act inactive, GPR151 activ 14, GPR151 confirm inactive and GPR119 counter inactive.
For COc1ccc(S(=O)(=O)Nc2cccc(Br)c2)cc1C the results were TEAD-YAP block inactive, MITF primary inactive, FBW7 act inactive, GPR151 activ 13, GPR151 confirm inactive and GPR119 counter inactive.
`Cc1nc2c(C(=O)NC3CCCC3)cnn2c(C)c1Cc1ccc(Cl)cc1` gave TEAD-YAP block inactive, MITF primary inactive, FBW7 act inactive and GPR151 activ inactive.
O=C(Cc1cn(-c2ccc(N3CCOCC3)nn2)c2ccccc12)NCCN1CCOCC1 was read as TEAD-YAP block inactive, MITF primary inactive, FBW7 act inactive and GPR151 activ inactive.
`CCOc1ccc(/C=C2/C(=O)NC(=O)N(Cc3ccc(F)cc3)C2=O)cc1` gave TEAD-YAP block inactive, MITF primary inactive, FBW7 act inactive and GPR151 activ inactive.
Screening COc1ccc(OC)c(NC(=O)CC(C)S(=O)(=O)c2cc3c(cc2C)NC(=O)CO3)c1 (stereo unspecified) returned TEAD-YAP block inactive, MITF primary inactive, FBW7 act inactive, GPR151 activ 5.1, GPR151 confirm inactive and GPR119 counter inactive.
For Nc1nnnn1CC(=O)Nc1ccccc1[N+](=O)[O-] the results were TEAD-YAP block inactive, MITF primary inactive, FBW7 act inactive and GPR151 activ inactive.
`COC(=O)c1ccccc1NC(=O)CCS(=O)(=O)c1cc2c(cc1C)NC(=O)CO2` gave TEAD-YAP block inactive, MITF primary inactive, FBW7 act inactive and GPR151 activ inactive.
`CCOC(=O)c1sc(N/C(=C/C(=O)c2ccccc2)C(=O)O)cc1C` gave TEAD-YAP block inactive, MITF primary inactive, FBW7 act inactive, GPR151 activ 9.0, GPR151 confirm inactive and GPR119 counter inactive.
`Nc1[nH]nc2nc3cc(Cl)ccc3cc12` gave TEAD-YAP block inactive, MITF primary inactive, FBW7 act inactive and GPR151 activ inactive.
For C/C(=N/NC(=O)COc1cccc(Cl)c1)c1cccc([N+](=O)[O-])c1 the results were TEAD-YAP block inactive, MITF primary inactive, FBW7 act inactive, GPR151 activ 6.6, GPR151 confirm inactive and GPR119 counter inactive.
For C(/C=C/c1ccccc1)=N/N1CCN(c2ccccc2)CC1 the results were TEAD-YAP block inactive, MITF primary inactive, FBW7 act inactive, GPR151 activ 4.9, GPR151 confirm inactive and GPR119 counter inactive.
For Cc1cccc2sc(NC(=O)/C=C\C(=O)O)nc12 the results were TEAD-YAP block inactive, MITF primary inactive, FBW7 act inactive, GPR151 activ 6.8, GPR151 confirm inactive and GPR119 counter inactive.
For COc1ccc(N2CCN(c3ncnc4sc(C(=O)NCC5CCCO5)c(C)c34)CC2)cc1 (stereo unspecified) the results were TEAD-YAP block inactive, MITF primary inactive, FBW7 act inactive and GPR151 activ inactive.
`CC1=C(C(=O)NC2CCCCC2)C2(CCCCC2)OC1=O` gave TEAD-YAP block inactive, MITF primary inactive, FBW7 act inactive, GPR151 activ 6.2, GPR151 confirm inactive and GPR119 counter inactive.
For O=CN(/C=C1\Sc2ccccc2C1=O)c1cccc2ccccc12 the results were TEAD-YAP block inactive, MITF primary inactive, FBW7 act inactive and GPR151 activ inactive.
